The sample as a whole holds a higher share of hits than the screen did.
Pf apPOL inh = Pf-apPOL DNA polymerase inhibition. inhibition, % at 10 µM. hit rate 0.25% among 210,000. Recombinant Pf-apPOL, molecular beacon fluorescence, 1.5 h
mHTT-CaM PPI inh = disrupts binding of mutant huntingtin to calmodulin; P42858; AlphaScreen His-mHTT/GST-CaM binding, luminescence; inhibition, % at 15 µM; hit rate 3.6% among 190,000; AID 1671202;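 further: 0% = both proteins with DMSO and 100% = one protein alone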
Active calls of the source: *; nt = no result given. No stated cut-off is given here; in the data, active means inhibition above about 50%; inactive means the rest.

SMILES	Pf apPOL inh	mHTT-CaM PPI inh
Cn1cnnc1C1CCCCN1C(=O)Cc1c[nH]c2ccccc12 (stereo not drawn)	91*	4
O=C(c1ccccc1)N1CCCC(c2ccnc(Nc3ccc(F)cc3)n2)C1 (stereo not drawn)	-7	91*
O=C(Nc1cccc(-c2nc3ccccc3o2)c1)c1ccccc1I	-4	-4
Cn1c(=O)c(NCCc2ccc(Cl)cc2)nc2ccncc21	-5	-2
Cc1cccc(NC(=O)c2ccc(N3C(=O)CCC3=O)cc2)c1	1	-2
COc1ccc(OC)c(C2Nc3ccc4ncccc4c3C3=C2C(=O)CC(C)(C)C3)c1 (stereo not drawn)	0	42
COc1ccc(C(=O)N2CCC(CCOc3ccccc3)CC2)c(C)c1	-7	60*
CCOc1cc(CNC(=O)c2ccc3c(c2)nc2n3CCC(C)C2)ccc1OC (stereo not drawn)	0	7
O=C(Nc1cccc(Cl)c1)c1cc([N+](=O)[O-])ccc1NCCO	1	94*
COc1ccccc1N=Cc1ccc(O)c2c1OC(N)=C(C#N)C2c1cccc([N+](=O)[O-])c1 (stereo not drawn)	-8	77*
COc1cccc2c1OC1(CCCCC1)N1N=C(c3ccco3)CC21 (stereo not drawn)	-18	32
CC1CN(S(=O)(=O)c2ccc3[nH]c4c(c3c2)CCCC4)c2ccccc2O1 (stereo not drawn)	-4	96*
COc1ccc(C(=O)NC(c2ccc([N+](=O)[O-])cc2)c2cc(Cl)c3cccnc3c2O)cc1 (stereo not drawn)	-12	14
O=C(c1cccc(Br)c1)N1N=C(C(F)(F)F)CC1(O)c1ccc(Cl)cc1 (stereo not drawn)	-2	18
Cc1cc(Cl)ccc1OCC(=O)Nc1ccc2oc(-c3ccncc3)nc2c1	3	-1
CCCNC(=O)Cn1c(CC)nc2c(c1=O)CN(Cc1ccccc1)CC2	0	5
Cc1ccc(CN2CCC(C(=O)N(CCO)Cc3ccccc3)CC2)o1	-2	40
c1ccc(Oc2nc(N3CCCCC3)nc3c2CN(Cc2cccnc2)CC3)cc1	-2	53*
COc1cc(C=Nc2ccc(Cl)c(Cl)c2)ccc1O	3	2
COCCN1C(=O)c2ccccc2C(C(=O)O)C1c1cn(C)c2ccccc12 (stereo not drawn)	4	1
O=C(COc1ccccc1)N1CCC(CCOc2ccccc2)CC1	-5	-13
CCCCN(C)C(=O)c1cccc(C2CCCN(C(=O)NC)C2)c1 (stereo not drawn)	-4	-10
NC(=O)c1cc[n+](CC(=O)N2CCOCC2)cc1	-8	-1
COCCNC(=O)c1cnn2c(C)c(Cc3cccc(Br)c3)c(C)nc12	-9	63*
O=C(Nc1ccc2c(N3CCCC3)ncnc2c1)c1cccc(Br)c1	4	25
SMILES	Pf apPOL inh	mHTT-CaM PPI inh
CC1=NN(c2cccc(C(=O)O)c2)C(=O)/C1=C/c1ccc(-c2cc(Cl)ccc2Cl)o1	-4	32
O=C(Nc1ccccc1)c1ccccc1	-7	nt
CCn1c(-c2cc(NC(C)=O)n[nH]2)cc2ccc(OC)cc21	-4	14
CC(C)(C)N=C1Nc2ccccc2NC12CCCN(C(=O)c1ccccc1)C2 (stereo not drawn)	-5	82*
CCOC(=O)c1c(N)no[n+]1[O-]	nt	-6
Cc1ccc(CNC(=O)c2cnn3c(C)c(Cc4cccc(Cl)c4)c(C)nc23)cc1	-5	4
Cn1cccc1C1CC(c2ccccc2Cl)=NN1C(=O)CN1CCOCC1 (stereo not drawn)	-1	22
Cc1cc(C)cc(S(=O)(=O)N2CCCC(C)(C(=O)NCc3ccc(F)cc3)C2)c1 (stereo not drawn)	0	52*
O=c1/c(=C/c2ccccc2)sc2nc(-c3ccc(Br)cc3)nn12	-19	0
CCOc1cc(C(c2c(C)[nH][nH]c2=O)c2c(C)[nH][nH]c2=O)ccc1O	2	7
CCOc1ccc(CNC(=O)c2cn(C)c(=O)c3c2c2ccccc2n3C)cc1	-2	1
COc1ccc(S(N)(=O)=O)cc1	-4	-2
CCN(CC)c1nc(C)nc2sc(C(=O)Nc3cc(OC)c(OC)c(OC)c3)c(C)c12	-4	51*
O=C(CCN1CCCCC1)Nc1c(-c2ccccc2)c2cc(Br)ccc2[nH]c1=O	-9	99*
CN(C)c1ccc(NC(=O)CCN2CCN(C3c4ccccc4-c4ccccc43)CC2)cc1	-5	93*
O=[N+]([O-])c1cc([N+](=O)[O-])c2cccnc2c1N1CCOCC1	5	20
O=S(=O)(Nc1ccc2c(c1)OC1(CCCC1)O2)c1ccc2c(c1)Cc1ccccc1-2	nt	63*
CCn1cnc2c1c(=O)n(CCC(C)C)c(=O)n2-c1ccc(F)cc1	1	5
O=C(NCc1ccco1)C1CCN(c2nccn3nc(-c4ccccc4)cc23)CC1	9	23
Cn1c(CN2CCN(C(=O)c3ccc([N+](=O)[O-])o3)CC2)nc2ccccc21	53*	-5
O=C(Nc1cc(Cl)cc(Cl)c1)c1ccc(F)c(S(=O)(=O)NCCc2ccccc2)c1	39	40
COc1ccc(C(Nc2cc(C)ccn2)c2ccc3cccnc3c2O)cc1O (stereo not drawn)	-18	100*
COc1ccc(C2CC(c3cccc(C)c3)=NN2C(=O)CN2CCOCC2)cc1 (stereo not drawn)	-3	66*

Assay outcomes (PubChem BioAssay)
